According to PubChem BioAssay (NCATS):
Records with an inconclusive call do not appear. Where a call stands in place of a potency, no number is given. Calls of active or inactive are those of the source. Calls follow the shape of the dose curve; as a rule, active = well fitted inhibition curve with a large enough effect; inconclusive = small, poorly fitted or top-dose-only effect; inactive = flat fitted curve, though single readings scatter. Numbered stars: 1 amine (or outer) side, 2 acyl side, 3 side chain; on linkers, the order of the positions; unused ones are H or OH. Bridge positions count the residues as written; N and C are the ends. Square brackets hold non-standard residues; d marks the D form. Peptide text beside a SMILES is read from it. I, II: the chains in the order shown. Actinocin(9to1) = Cc1c2oc3c(C)ccc(C(=O)[*:1])c3nc-2c(C(=O)[*:2])c(N)c1=O; NMeV = CN[C@H](C(=O)O)C(C)C; Sar = CNCC(=O)O

How the values were obtained:
Test in all cases: qHTS profiling for inhibitors of Plasmodium falciparum proliferation (AID 504749); also: nearly all actives have a fitted effect of over 60% in size
Details in all cases: P. falciparum in erythrocytes, SYBR Green DNA, 72 h; series mostly up to 28.7 µM
[1] = system: AS120
Method in brief: (§1)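 Infected RBCs, 0.3% parasitemia/2.5% Hct final; cpd 72 h, 37 C, 5% CO2; lysis buffer with saponin/triton/SYBR Green I, o/n RT dark; FI 485/535; norm. to artemisinin (0.29 uM) and DMSO.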

[2] = system: ATS189
Method in brief: as §1

[3] = system: ATS95
Method in brief: as §1

[4] = system: C2A
Method in brief: as §1

[5] = system: CP185
Method in brief: as §1

[6] = system: CP191
Method in brief: as §1

[7] = system: CP192
Method in brief: as §1

[8] = system: CP194
Method in brief: as §1

[9] = system: CP201
Method in brief: as §1

[10] = system: CP203
Method in brief: as §1

[11] = system: CP211
Method in brief: as §1

[12] = system: CP215
Method in brief: as §1

[13] = system: CP217
Method in brief: as §1

[14] = system: CP237
Method in brief: as §1

[15] = system: CP238
Method in brief: as §1

[16] = system: CP247
Method in brief: as §1

[17] = system: CP250
Method in brief: as §1

[18] = system: CP252
Method in brief: as §1

[19] = system: CP256
Method in brief: as §1

[20] = system: CP260
Method in brief: as §1
Potency is read from the fitted curve at half-maximal effect.

Compound	Potency [1]	Potency [2]	Potency [3]	Potency [4]	Potency [5]	Potency [6]	Potency [7]	Potency [8]	Potency [9]	Potency [10]	Potency [11]	Potency [12]	Potency [13]	Potency [14]	Potency [15]	Potency [16]	Potency [17]	Potency [18]	Potency [19]	Potency [20]
NCCCC[C@H](N[C@@H](CCc1ccccc1)C(=O)O)C(=O)N1CCC[C@H]1C(=O)O	inactive	inactive	inactive	inactive	inactive	inactive	inactive	inactive	inactive	inactive	inactive	inactive	inactive	inactive	inactive	inactive	inactive	inactive	inactive	inactive
CC(=O)N(O)CCCCCNC(=O)CCC(=O)N(O)CCCCCNC(=O)CCC(=O)N(O)CCCCCN	inactive	inactive	inactive	inactive	inactive	inactive	inactive	inactive	inactive	inactive	inactive	inactive	inactive	inactive	inactive	inactive	inactive	inactive	inactive	inactive
Cc1c(C)n(CCN(C)C)c2ccc(C(=O)OCCN(C)C)cc12	inactive	inactive	inactive	inactive	inactive	inactive	inactive	inactive	inactive	inactive	inactive	inactive	inactive	11.2 µM (active)	inactive	inactive	inactive	inactive	inactive	–
CCN(CC)C(=O)N1CCN(C)CC1	inactive	inactive	inactive	inactive	inactive	inactive	inactive	inactive	inactive	inactive	inactive	inactive	inactive	inactive	inactive	inactive	inactive	inactive	inactive	inactive
CC(=O)Oc1ccc(C(=C2CCCCC2)c2ccc(OC(C)=O)cc2)cc1	inactive	inactive	inactive	inactive	inactive	inactive	inactive	inactive	inactive	inactive	inactive	inactive	inactive	inactive	inactive	inactive	inactive	inactive	inactive	–
CCCCCC=CCC=CCCCCCCCC(=O)OCC	inactive	inactive	inactive	inactive	inactive	inactive	inactive	inactive	inactive	inactive	inactive	inactive	inactive	inactive	inactive	inactive	inactive	inactive	inactive	inactive
CCCCOc1ccc(OCCCN2CCOCC2)cc1	inactive	inactive	inactive	inactive	inactive	inactive	inactive	inactive	inactive	inactive	inactive	inactive	inactive	inactive	inactive	inactive	inactive	inactive	inactive	inactive
CN=C(NC#N)NCCSCc1csc(N=C(N)N)n1	inactive	inactive	inactive	inactive	inactive	inactive	inactive	inactive	inactive	inactive	inactive	inactive	inactive	inactive	inactive	inactive	inactive	inactive	inactive	inactive
COc1c2occc2c(OC)c2c(=O)cc(C)oc12	inactive	inactive	inactive	inactive	inactive	inactive	inactive	inactive	inactive	inactive	inactive	inactive	inactive	inactive	inactive	inactive	inactive	inactive	inactive	inactive
CCN1CCCC1=O	inactive	inactive	inactive	inactive	inactive	inactive	inactive	inactive	inactive	inactive	inactive	inactive	inactive	inactive	inactive	inactive	inactive	inactive	inactive	inactive
C[N+]1(CCCCC[N+]2(C)CCCC2)CCCC1	inactive	inactive	inactive	inactive	inactive	inactive	inactive	inactive	inactive	inactive	inactive	inactive	inactive	inactive	inactive	inactive	inactive	inactive	inactive	inactive
Cc1ccnc(NS(=O)(=O)c2ccc(N)cc2)n1	inactive	inactive	inactive	inactive	inactive	inactive	inactive	inactive	inactive	inactive	inactive	–	inactive	inactive	inactive	inactive	inactive	inactive	inactive	inactive
CCCCCCc1ccc(O)cc1O	inactive	inactive	inactive	inactive	inactive	inactive	inactive	inactive	inactive	inactive	inactive	inactive	inactive	inactive	inactive	inactive	inactive	inactive	inactive	inactive
CN(C)/N=N/c1nc[nH]c1C(N)=O	inactive	inactive	inactive	inactive	inactive	inactive	inactive	inactive	inactive	inactive	inactive	inactive	inactive	inactive	inactive	inactive	inactive	inactive	–	inactive
COC(=O)[C@@H]1CC2=CC(=O)CC[C@]2(C)[C@@]23O[C@@H]2C[C@@]2(C)[C@@H](CC[C@@]24CCC(=O)O4)[C@H]13	inactive	inactive	inactive	inactive	inactive	inactive	inactive	inactive	inactive	inactive	inactive	inactive	inactive	inactive	inactive	inactive	inactive	inactive	inactive	inactive
Cc1c(N(C)CS(=O)(=O)O)c(=O)n(-c2ccccc2)n1C	inactive	inactive	inactive	inactive	inactive	inactive	inactive	inactive	inactive	inactive	inactive	–	inactive	inactive	inactive	inactive	inactive	inactive	inactive	inactive
CCOc1ccc2nc3cc(N)ccc3c(N)c2c1	8.91 µM (active)	7.08 µM (active)	10 µM (active)	6.31 µM (active)	5.01 µM (active)	5.01 µM (active)	9.53 µM (active)	15.1 µM (active)	12 µM (active)	16.9 µM (active)	–	9.53 µM (active)	7.08 µM (active)	4.47 µM (active)	5.01 µM (active)	10 µM (active)	8.91 µM (active)	7.08 µM (active)	4.47 µM (active)	3.98 µM (active)
N[C@@H](Cc1cnc[nH]1)C(=O)O	inactive	inactive	inactive	inactive	inactive	inactive	inactive	inactive	inactive	–	inactive	inactive	inactive	inactive	inactive	inactive	inactive	inactive	inactive	inactive
N[C@H](Cc1c[nH]c2ccccc12)C(=O)O	inactive	inactive	inactive	inactive	inactive	inactive	inactive	inactive	inactive	inactive	inactive	inactive	inactive	inactive	inactive	inactive	inactive	inactive	inactive	inactive
CCCCN1CCCC1C(=O)Nc1c(C)cc(C)cc1C (stereo not drawn)	inactive	inactive	inactive	inactive	inactive	inactive	inactive	inactive	inactive	inactive	inactive	inactive	inactive	–	inactive	inactive	inactive	inactive	inactive	inactive
O=C(O)CNC(=O)c1ccccc1	inactive	inactive	inactive	inactive	inactive	inactive	inactive	inactive	inactive	inactive	inactive	inactive	inactive	inactive	inactive	inactive	inactive	inactive	inactive	inactive
Cc1c2oc3c(C)ccc(C(=O)N[C@@H]4C(=O)N[C@H](C(C)C)C(=O)N5CCC[C@H]5C(=O)N(C)CC(=O)N(C)[C@@H](C(C)C)C(=O)O[C@@H]4C)c3nc-2c(C(=O)N[C@@H]2C(=O)N[C@H](C(C)C)C(=O)N3CCC[C@H]3C(=O)N(C)CC(=O)N(C)[C@@H](C(C)C)C(=O)O[C@@H]2C)c(N)c1=O (I: T[dV]P[Sar][NMeV] / II: T[dV]P[Sar][NMeV]; ester I:1-I:C, II:1-II:C; linker I:N-II:N via Actinocin(9to1))	0.0045 µM (active)	0.0032 µM (active)	0.004 µM (active)	0.0056 µM (active)	0.0045 µM (active)	0.0045 µM (active)	0.006 µM (active)	0.0054 µM (active)	0.0076 µM (active)	0.006 µM (active)	0.006 µM (active)	0.0054 µM (active)	0.0071 µM (active)	7.08e-05 µM (active)	0.0018 µM (active)	0.0071 µM (active)	0.0035 µM (active)	0.0056 µM (active)	0.0079 µM (active)	0.0035 µM (active)
CCN1CCC[C@H]1CNC(=O)c1c(OC)ccc(Br)c1OC	inactive	inactive	inactive	inactive	inactive	inactive	inactive	inactive	inactive	inactive	inactive	inactive	inactive	–	inactive	–	inactive	inactive	inactive	inactive
CCCCCCCCCCCCCCCC[N+](C)(C)CC	5.01 µM (active)	10 µM (active)	6.31 µM (active)	3.55 µM (active)	3.98 µM (active)	3.98 µM (active)	4.78 µM (active)	6.01 µM (active)	6.75 µM (active)	10.7 µM (active)	4.78 µM (active)	9.53 µM (active)	5.62 µM (active)	4.47 µM (active)	5.01 µM (active)	4.47 µM (active)	5.01 µM (active)	5.01 µM (active)	5.01 µM (active)	2.82 µM (active)
CCCn1c(=O)[nH]c(=O)c2[nH]cnc21	inactive	inactive	inactive	inactive	inactive	inactive	inactive	inactive	inactive	inactive	inactive	inactive	inactive	inactive	inactive	inactive	inactive	inactive	inactive	inactive
COCc1c(C(C)C)nc(C(C)C)c(/C=C/[C@@H](O)C[C@@H](O)CC(=O)O)c1-c1ccc(F)cc1	inactive	inactive	inactive	inactive	inactive	inactive	inactive	inactive	inactive	inactive	inactive	–	inactive	inactive	inactive	–	inactive	inactive	inactive	inactive
